Records with an inconclusive call do not appear. The source made the active and inactive calls. Rule for the calls: active = hit-call score of the fitted dose curve at least 0.9, where 1 is the maximum; inconclusive = response in the unintended direction; inactive = score below 0.9.
Target: human Retinoic Acid Receptor beta (RARb), RARB (gene 5915) (UniProt P10826)
Assay: ATG_RARb_TRANS: Attagene TRANS-FACTORIAL HepG2 Assay for human Retinoic Acid Receptor beta (AID 2283004)
Method: ATG_TRANS is a cell-based, multiplexed-readout assay that uses HepG2, a human liver cell line, with measurements taken at 24 hours after chemical dosing in a 24-well plate.ATG_RARb_TRANS is one of 30 assay component(s) measured or calculated from the ATG_TRANS assay. It is designed to make measurements of mRNA induction, a form of inducible reporter, as detected with fluorescence intensity signals by Reverse transcription polymerase chain reaction (RT-PCR) and Capillary electrophoresis technology.Data from the assay component ATG_RARb_TRANS was analyzed into 1 assay endpoint. This assay endpoint, ATG_RARb_TRANS, was analyzed in the positive analysis fitting direction relative to DMSO as the negative control and baseline of activity. Using a type of inducible reporter, measures of mRNA for gain-of-signal activity can be used to understand the reporter gene at the transcription factor-level as they relate to the gene RARB. Furthermore, this assay endpoint can be referred to as a primary readout, because this assay has produced multiple assay endpoints where this one serves a reporter gene function. To generalize the intended target to other relatable targets, this assay endpoint is annotated to the nuclear receptor intended target family, where the subfamily is non-steroidal.
Human liver HepG2 cells are transiently transfected with multiple reporter transcription units (MRTUs) in 6-well plates using FuGene 6 reagent (Roche; 3 ml FuGene/1 mg DNA). The MRTU constructs are regulated by a cis-regulating element (promoter). […] A major difference between the CIS and TRANS system is that in CIS activities of endogenous TFs are measured, whereas the TRANS assay evaluates changes in activities of exogenous, chimeric NR-Gal4 proteins. […] At the end of 24 hour incubation, total RNA was isolated using TriZol reagent (Invitrogen). The isolated RNA is then reverse-transcribed using oligo(dT) primer and Mo-MLV reverse transcriptase (Invitrogen) with DNAse I (Ambion) treatment for 30 min. The one-tenth of the produced cDNA was amplified by PCR using Taq DNA polymerase (Invitrogen) and two reporter sequence-specific primers. The PCR products were fluorescently labeled by primer extension with 6-arboxyfluorescein (6-FAM) 5'-labeled reporter sequence-specific primer (2 min at 95 C, 20 s at 68 C and 10 min at 72 C) and these products were digested with 5U of HpaI (New England Biolabs) for 2h at 37 C. The fragments were purified using Qiaquick PCR columns (Qiagen), analyzed on an ABI 3130xL genetic analyzer (Applied Biosystems) with peak positions identified by using a set of X-rhodamine (ROX)-labeled MapMarker1000 molecular weight standards (BioVentures). The raw capillary electrophoresis data was processed using Attagraph software (Attagene).

Chain of human Retinoic Acid Receptor beta (RARb), RARB (gene 5915) (P10826 whole entry, looked up): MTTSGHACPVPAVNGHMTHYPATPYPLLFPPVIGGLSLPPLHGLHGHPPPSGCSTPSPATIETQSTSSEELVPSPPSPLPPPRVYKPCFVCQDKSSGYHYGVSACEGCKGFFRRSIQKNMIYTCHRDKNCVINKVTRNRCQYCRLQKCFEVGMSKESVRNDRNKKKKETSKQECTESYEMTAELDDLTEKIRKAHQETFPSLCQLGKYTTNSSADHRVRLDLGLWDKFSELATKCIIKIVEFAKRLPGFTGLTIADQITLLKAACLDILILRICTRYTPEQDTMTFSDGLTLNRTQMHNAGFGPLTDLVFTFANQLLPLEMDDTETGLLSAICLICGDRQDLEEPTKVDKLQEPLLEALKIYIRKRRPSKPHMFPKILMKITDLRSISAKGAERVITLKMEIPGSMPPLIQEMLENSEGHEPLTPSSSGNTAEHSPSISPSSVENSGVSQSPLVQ

| Compound | outcome | AC50 |
| --- | --- | --- |
| Cc1cc(-n2nc3ccc(Cl)cc3n2)c(O)c(C(C)(C)C)c1 | inactive | – |
| C=C1CC[C@H]2C[C@@H]1C2(C)C | inactive | – |
| CCCCCCC(O)CCCCCCCCCCC(=O)OC (stereo not drawn) | inactive | – |
| CC(=O)c1nccs1 | inactive | – |
| CCCOCCC | inactive | – |
| C/C=C(\C)C(=O)OCC/C=C\CC | inactive | – |
| CC=CC(=O)O | inactive | – |
| O=C(Oc1ccccc1)c1ccccc1 | inactive | – |
| CCCCCC1CCCC(=O)O1 (stereo not drawn) | inactive | – |
| Cc1ccnc(N)c1 | inactive | – |
| [O-][n+]1ccc(Cl)cc1 | inactive | – |
| CO[Si](CCCNCCN)(OC)OC | inactive | – |
| CCCCCCCCCCCCCCCCCC[N+](C)(C)C | – | 15.7 µM (active) |
| CCC(C)(CCC(C)C)C(=O)O (stereo not drawn) | inactive | – |
| CN1CCCC1 | inactive | – |
| O=C(O)c1ccccc1C(=O)O | inactive | – |
| CCCCCCC1CCC(=O)O1 (stereo not drawn) | inactive | – |
| CCC(C)=NO | inactive | – |

From PubChem BioAssay (EPA / NIEHS)
